Assays:
Test in all cases: log2 ratio of Biotin-Ahx-Ub-VS probe labelling (fragment/DMSO); higher = less target engagement (more negative = stronger competition), active = hit call of the paper (q ≤ 0.05, log2 ratio ≤ -1)
Details in all cases: compound concentration: 200 uM; treatment time: 3 h
[1] = biological target: T1, USP42 (UniProt Q9H9J4)
T1 sequence (whole entry): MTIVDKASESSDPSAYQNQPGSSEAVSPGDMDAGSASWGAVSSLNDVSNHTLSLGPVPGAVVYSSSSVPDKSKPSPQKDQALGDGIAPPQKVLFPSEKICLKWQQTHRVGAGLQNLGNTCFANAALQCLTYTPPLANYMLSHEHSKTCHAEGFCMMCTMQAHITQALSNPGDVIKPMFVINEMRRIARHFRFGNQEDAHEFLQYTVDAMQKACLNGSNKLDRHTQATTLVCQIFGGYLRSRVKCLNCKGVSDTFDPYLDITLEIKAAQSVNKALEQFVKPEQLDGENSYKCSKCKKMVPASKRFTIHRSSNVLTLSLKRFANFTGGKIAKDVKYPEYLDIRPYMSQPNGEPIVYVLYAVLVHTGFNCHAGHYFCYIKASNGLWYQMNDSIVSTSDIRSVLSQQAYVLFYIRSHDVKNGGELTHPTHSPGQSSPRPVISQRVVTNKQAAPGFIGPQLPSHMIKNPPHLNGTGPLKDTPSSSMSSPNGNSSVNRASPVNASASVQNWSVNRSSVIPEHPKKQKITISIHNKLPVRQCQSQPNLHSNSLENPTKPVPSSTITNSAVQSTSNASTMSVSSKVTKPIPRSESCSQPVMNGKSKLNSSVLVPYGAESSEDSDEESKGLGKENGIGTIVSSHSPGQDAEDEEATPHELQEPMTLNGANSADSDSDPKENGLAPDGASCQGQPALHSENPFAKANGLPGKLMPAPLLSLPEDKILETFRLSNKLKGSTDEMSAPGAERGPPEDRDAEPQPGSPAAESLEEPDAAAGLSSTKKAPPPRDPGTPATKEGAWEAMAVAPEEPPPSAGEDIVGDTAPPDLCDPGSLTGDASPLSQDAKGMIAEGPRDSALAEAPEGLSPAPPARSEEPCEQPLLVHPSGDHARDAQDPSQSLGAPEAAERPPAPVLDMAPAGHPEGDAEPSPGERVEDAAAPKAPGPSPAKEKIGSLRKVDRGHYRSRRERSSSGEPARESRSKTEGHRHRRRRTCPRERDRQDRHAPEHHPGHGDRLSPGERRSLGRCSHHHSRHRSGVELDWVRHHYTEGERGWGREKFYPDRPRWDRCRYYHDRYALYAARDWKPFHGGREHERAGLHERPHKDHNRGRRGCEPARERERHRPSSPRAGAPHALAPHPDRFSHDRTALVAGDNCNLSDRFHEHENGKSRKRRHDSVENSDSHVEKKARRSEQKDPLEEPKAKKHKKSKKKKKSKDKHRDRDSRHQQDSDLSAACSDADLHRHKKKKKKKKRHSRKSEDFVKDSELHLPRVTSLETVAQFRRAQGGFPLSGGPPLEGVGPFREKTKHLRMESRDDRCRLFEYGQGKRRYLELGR
How it was run: (§1)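 Using Biotin-Ahx-Ub-VS at 0.5 µM final for 1 h, DUBs were labelled in HEK293T lysate (495 µg per sample) that had first been treated in triplicate with fragment at 200 µM or vehicle for 3 h. NeutrAvidin enrichment, LysC and trypsin digestion and diaPASEF LC-MS/MS followed. Spectronaut label-free quantities were global-median-normalised. Values are average log2 fragment/vehicle ratios by unpaired t-test, using proteins with ≥2 unique peptides.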

[2] = biological target: USP46 (UniProt P62068)
Sequence of USP46 (P62068 whole entry): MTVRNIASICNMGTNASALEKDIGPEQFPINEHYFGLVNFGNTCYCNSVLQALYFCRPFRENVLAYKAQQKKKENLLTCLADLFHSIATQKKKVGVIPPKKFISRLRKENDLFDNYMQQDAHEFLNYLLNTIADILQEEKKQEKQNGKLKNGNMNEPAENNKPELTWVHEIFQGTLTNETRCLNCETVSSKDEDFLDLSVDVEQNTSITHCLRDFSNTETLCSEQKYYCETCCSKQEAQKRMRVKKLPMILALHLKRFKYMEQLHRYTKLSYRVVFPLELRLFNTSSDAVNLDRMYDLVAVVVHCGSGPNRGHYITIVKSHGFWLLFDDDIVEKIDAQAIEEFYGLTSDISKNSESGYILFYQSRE
How it was run: as §1

[3] = biological target: T2, USP47 (UniProt Q96K76)
T2 sequence (whole entry): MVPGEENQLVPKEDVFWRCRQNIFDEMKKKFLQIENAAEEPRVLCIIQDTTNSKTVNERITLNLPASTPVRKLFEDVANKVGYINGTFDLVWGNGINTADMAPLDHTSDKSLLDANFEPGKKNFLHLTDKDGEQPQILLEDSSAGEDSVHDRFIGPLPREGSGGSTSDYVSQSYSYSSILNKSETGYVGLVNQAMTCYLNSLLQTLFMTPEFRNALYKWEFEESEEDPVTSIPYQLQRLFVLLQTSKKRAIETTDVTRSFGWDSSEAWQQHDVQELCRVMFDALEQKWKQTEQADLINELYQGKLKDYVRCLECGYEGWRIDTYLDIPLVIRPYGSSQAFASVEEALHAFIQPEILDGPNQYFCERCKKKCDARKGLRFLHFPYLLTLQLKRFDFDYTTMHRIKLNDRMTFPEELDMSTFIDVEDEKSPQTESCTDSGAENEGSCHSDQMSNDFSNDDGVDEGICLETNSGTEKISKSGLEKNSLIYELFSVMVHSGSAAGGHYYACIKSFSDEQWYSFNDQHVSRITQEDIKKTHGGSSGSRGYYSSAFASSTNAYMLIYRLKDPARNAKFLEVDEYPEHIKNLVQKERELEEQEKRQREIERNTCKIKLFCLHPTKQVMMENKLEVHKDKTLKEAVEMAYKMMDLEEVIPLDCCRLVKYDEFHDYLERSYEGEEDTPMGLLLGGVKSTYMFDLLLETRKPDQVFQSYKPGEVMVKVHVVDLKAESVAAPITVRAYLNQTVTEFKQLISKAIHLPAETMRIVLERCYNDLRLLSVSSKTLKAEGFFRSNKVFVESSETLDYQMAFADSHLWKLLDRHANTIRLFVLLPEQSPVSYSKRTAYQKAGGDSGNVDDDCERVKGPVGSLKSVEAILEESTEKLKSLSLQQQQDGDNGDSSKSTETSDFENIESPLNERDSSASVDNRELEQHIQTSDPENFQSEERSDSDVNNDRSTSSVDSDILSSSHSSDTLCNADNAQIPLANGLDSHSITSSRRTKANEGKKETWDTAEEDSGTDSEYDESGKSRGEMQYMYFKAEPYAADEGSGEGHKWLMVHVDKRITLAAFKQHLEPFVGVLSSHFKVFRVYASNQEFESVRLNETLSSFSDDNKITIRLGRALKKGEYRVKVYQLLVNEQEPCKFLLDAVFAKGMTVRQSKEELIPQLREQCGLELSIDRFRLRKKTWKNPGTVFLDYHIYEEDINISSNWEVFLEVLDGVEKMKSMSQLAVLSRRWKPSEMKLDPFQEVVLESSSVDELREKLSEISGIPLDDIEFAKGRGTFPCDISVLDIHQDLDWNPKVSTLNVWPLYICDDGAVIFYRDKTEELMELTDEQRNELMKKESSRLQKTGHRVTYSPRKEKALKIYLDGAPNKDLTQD
How it was run: as §1

[4] = biological target: T3, USP48 (UniProt Q86UV5)
T3 sequence (whole entry): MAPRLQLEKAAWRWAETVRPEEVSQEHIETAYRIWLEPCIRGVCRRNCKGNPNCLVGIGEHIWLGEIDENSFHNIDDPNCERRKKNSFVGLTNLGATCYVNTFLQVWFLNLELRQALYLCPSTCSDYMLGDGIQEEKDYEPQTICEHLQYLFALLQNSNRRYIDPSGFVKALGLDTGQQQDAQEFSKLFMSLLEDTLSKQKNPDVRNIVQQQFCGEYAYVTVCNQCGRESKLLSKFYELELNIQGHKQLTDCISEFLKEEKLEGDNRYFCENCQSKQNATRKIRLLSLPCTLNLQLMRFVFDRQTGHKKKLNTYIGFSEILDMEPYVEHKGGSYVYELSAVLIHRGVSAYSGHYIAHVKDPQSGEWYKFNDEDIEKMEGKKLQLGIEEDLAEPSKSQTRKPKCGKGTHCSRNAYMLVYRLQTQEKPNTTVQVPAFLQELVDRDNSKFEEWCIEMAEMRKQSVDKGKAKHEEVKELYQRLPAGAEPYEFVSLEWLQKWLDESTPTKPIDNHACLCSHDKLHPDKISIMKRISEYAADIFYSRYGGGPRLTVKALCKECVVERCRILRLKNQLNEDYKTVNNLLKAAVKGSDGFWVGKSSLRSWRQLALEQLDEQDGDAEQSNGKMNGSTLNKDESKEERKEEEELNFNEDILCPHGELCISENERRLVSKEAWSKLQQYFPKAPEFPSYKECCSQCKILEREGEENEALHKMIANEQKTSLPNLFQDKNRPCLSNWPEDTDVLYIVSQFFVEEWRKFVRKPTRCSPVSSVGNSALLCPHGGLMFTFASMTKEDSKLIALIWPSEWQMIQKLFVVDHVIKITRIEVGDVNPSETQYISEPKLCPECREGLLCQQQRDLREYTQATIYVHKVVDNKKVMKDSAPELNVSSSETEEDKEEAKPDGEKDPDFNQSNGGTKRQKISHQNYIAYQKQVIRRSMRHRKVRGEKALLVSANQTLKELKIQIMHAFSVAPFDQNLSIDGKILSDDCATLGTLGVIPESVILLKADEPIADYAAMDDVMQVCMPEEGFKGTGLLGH
How it was run: as §1

[5] = biological target: T4, USP5 (UniProt P45974)
T4 sequence (whole entry): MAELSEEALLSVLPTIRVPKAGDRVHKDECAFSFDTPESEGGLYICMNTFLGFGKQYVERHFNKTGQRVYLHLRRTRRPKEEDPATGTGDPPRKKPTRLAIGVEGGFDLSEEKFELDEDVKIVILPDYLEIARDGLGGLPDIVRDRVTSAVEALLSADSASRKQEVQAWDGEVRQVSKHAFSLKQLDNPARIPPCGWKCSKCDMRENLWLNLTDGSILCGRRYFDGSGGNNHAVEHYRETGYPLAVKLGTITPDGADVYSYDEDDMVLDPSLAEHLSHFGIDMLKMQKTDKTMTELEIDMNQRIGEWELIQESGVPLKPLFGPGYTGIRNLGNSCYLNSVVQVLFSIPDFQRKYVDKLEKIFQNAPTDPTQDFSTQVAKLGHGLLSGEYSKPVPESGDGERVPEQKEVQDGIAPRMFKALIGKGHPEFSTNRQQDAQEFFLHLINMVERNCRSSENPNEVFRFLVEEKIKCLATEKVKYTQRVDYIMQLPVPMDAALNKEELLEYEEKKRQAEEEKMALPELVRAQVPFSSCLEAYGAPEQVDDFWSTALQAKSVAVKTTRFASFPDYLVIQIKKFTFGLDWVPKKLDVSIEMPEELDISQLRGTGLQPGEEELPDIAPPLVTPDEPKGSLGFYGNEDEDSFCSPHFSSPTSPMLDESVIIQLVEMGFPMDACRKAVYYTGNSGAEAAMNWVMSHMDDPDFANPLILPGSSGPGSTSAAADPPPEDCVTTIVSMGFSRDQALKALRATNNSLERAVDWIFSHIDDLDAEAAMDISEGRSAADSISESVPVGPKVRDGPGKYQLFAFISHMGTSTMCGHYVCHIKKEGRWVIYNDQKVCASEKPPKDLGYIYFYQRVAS
How it was run: as §1

[6] = biological target: USP54 (UniProt Q70EL1)
Sequence of USP54 (Q70EL1 whole entry): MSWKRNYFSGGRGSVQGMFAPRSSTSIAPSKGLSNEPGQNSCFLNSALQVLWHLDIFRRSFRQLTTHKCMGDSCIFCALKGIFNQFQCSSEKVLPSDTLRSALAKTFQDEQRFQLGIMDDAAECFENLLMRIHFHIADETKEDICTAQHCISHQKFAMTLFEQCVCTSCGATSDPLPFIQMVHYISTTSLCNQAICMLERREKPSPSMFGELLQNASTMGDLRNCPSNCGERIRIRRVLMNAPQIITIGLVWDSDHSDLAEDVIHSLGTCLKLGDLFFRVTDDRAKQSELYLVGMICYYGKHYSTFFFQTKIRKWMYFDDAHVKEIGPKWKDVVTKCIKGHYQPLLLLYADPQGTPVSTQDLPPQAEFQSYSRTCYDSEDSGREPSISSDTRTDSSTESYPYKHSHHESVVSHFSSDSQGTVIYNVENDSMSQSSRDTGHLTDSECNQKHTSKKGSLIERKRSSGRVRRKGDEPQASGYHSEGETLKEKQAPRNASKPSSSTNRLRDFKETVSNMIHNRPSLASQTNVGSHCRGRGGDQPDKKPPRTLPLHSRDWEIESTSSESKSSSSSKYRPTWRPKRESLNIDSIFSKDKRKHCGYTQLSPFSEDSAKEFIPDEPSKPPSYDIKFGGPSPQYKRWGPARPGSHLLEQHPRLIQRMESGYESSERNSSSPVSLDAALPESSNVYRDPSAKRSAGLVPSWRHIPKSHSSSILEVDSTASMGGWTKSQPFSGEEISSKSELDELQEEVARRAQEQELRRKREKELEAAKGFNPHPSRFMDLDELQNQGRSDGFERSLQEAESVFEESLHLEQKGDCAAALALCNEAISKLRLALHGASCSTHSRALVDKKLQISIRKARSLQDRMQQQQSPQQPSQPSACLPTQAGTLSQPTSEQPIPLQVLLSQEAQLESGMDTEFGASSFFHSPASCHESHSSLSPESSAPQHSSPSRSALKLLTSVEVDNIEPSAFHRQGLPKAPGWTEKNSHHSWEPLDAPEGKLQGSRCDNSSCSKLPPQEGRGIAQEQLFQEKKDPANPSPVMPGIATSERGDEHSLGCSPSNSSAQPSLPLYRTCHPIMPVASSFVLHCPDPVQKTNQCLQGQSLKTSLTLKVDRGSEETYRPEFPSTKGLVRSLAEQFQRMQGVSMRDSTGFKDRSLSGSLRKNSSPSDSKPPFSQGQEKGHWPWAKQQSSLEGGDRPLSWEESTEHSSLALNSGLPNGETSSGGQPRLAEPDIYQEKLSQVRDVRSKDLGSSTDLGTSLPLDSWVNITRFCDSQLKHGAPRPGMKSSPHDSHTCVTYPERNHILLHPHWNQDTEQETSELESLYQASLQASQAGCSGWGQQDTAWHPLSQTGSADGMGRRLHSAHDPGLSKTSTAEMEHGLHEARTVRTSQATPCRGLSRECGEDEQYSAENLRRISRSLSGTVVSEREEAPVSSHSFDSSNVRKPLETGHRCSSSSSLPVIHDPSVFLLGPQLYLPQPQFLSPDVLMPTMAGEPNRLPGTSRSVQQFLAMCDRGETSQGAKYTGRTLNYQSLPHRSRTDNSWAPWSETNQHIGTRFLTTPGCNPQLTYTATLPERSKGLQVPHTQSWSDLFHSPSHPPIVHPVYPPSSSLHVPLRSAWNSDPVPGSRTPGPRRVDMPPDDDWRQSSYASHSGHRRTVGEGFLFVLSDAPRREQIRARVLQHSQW
How it was run: as §1

[7] = biological target: USP7 (UniProt Q93009)
Sequence of USP7 (Q93009 whole entry, looked up): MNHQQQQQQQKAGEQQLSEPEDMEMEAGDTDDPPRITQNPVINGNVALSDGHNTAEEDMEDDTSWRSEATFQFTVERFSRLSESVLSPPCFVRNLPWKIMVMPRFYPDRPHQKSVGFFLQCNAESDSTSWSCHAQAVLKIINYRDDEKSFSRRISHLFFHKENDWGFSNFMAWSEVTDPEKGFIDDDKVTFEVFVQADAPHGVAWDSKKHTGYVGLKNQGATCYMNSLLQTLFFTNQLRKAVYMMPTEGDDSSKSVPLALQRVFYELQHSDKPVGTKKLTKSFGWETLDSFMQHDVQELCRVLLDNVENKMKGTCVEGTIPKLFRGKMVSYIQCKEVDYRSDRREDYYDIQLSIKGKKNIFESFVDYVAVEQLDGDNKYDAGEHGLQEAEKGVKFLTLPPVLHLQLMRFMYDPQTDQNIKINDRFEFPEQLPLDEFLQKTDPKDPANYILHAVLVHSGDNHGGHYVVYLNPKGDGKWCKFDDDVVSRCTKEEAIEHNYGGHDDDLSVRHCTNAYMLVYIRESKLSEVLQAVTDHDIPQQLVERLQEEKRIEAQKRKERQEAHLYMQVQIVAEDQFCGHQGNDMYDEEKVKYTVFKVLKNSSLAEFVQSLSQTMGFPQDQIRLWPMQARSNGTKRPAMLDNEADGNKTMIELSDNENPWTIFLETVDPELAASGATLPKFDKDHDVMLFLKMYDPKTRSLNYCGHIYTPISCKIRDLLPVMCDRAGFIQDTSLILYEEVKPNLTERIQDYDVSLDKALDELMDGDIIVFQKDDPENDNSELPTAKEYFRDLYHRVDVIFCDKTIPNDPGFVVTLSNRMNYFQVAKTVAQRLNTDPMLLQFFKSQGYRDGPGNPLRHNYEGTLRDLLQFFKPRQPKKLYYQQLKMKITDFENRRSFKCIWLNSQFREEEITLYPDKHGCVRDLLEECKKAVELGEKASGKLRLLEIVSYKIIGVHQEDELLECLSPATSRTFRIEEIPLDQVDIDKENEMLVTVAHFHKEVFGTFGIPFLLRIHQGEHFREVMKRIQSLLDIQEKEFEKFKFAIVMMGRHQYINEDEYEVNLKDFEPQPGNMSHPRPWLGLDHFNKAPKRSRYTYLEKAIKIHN
How it was run: as §1

[8] = biological target: T5, USP8 (UniProt P40818)
T5 sequence (whole entry): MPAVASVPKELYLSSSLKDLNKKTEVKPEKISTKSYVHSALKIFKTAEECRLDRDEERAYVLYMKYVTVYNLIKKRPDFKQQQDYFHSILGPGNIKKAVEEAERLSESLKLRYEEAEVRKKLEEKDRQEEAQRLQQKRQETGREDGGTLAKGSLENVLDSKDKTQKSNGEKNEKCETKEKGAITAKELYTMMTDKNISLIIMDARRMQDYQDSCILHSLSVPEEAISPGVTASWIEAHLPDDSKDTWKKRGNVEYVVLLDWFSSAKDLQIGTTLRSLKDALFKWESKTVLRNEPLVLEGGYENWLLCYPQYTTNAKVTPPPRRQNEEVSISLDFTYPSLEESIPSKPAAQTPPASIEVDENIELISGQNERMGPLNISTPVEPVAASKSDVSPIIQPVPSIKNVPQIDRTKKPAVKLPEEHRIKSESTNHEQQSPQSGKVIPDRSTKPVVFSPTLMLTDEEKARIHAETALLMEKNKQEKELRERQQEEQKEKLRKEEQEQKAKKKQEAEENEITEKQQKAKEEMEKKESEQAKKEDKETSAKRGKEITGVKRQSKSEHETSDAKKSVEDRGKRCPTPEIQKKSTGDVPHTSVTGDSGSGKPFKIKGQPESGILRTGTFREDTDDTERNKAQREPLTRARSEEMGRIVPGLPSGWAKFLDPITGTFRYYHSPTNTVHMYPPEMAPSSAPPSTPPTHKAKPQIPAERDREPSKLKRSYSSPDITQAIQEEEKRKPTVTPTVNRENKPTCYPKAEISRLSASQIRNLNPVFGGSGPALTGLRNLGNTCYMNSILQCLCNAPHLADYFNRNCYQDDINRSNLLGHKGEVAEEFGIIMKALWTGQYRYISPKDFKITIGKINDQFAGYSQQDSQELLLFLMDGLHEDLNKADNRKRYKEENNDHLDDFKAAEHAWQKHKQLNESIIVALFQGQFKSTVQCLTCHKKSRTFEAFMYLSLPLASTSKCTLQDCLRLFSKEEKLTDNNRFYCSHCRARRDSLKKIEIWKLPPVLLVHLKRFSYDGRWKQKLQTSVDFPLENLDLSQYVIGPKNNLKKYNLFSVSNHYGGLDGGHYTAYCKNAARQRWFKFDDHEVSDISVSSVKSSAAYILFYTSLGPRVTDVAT
How it was run: as §1

[9] = biological target: USP9X (UniProt Q93008)
How it was run: as §1

[10] = biological target: UniProt O00487
Sequence of UniProt O00487 (O00487 whole entry): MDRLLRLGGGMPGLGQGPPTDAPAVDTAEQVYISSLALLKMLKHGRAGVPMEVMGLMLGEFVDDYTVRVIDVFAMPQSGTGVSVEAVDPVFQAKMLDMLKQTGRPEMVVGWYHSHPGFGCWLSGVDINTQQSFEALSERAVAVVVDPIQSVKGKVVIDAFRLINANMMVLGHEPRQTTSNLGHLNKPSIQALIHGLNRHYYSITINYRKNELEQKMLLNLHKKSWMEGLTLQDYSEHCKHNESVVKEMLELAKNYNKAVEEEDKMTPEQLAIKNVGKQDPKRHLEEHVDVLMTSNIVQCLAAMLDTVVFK
How it was run: as §1

Measured: log2 ratio of Biotin-Ahx-Ub-VS probe labelling

CCC(NC(=O)CCl)c1ccc(Cl)cc1 (stereo not given)
inactive: [1] 0.358 | [2] -0.00255 | [3] -0.558 | [4] -0.293 | [5] 0.0661 | [6] 0.671 | [7] -0.195 | [8] -0.0586 | [9] -0.112 | [10] 0.0429

From the supplement of paper PMC11732987, “Enantioselective OTUD7B fragment discovery through chemoproteomics screening and high-throughput optimisation” (Communications Chemistry, 2025)
